Screening data as filed in PubChem BioAssay.
Hits are enriched below; roughly 2.8% of the tested compounds scored in any of these assays.
pCIP destab – compounds decreasing mouse p/CIP protein stability; Q05BA5; F442A p/CIP-EGFP cells, EGFP fluorescence, 16 h; decrease of EGFP signal, % at 10 µM; actives 0.01% (n = 290,000);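 active = EGFP signal decrease of at least 30% at 10 µM or well 3 SD below plate mean, unless failing retest; inactive = the rest, including hits failing retest or dose response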
Target sequence (Q05BA5 1-1403): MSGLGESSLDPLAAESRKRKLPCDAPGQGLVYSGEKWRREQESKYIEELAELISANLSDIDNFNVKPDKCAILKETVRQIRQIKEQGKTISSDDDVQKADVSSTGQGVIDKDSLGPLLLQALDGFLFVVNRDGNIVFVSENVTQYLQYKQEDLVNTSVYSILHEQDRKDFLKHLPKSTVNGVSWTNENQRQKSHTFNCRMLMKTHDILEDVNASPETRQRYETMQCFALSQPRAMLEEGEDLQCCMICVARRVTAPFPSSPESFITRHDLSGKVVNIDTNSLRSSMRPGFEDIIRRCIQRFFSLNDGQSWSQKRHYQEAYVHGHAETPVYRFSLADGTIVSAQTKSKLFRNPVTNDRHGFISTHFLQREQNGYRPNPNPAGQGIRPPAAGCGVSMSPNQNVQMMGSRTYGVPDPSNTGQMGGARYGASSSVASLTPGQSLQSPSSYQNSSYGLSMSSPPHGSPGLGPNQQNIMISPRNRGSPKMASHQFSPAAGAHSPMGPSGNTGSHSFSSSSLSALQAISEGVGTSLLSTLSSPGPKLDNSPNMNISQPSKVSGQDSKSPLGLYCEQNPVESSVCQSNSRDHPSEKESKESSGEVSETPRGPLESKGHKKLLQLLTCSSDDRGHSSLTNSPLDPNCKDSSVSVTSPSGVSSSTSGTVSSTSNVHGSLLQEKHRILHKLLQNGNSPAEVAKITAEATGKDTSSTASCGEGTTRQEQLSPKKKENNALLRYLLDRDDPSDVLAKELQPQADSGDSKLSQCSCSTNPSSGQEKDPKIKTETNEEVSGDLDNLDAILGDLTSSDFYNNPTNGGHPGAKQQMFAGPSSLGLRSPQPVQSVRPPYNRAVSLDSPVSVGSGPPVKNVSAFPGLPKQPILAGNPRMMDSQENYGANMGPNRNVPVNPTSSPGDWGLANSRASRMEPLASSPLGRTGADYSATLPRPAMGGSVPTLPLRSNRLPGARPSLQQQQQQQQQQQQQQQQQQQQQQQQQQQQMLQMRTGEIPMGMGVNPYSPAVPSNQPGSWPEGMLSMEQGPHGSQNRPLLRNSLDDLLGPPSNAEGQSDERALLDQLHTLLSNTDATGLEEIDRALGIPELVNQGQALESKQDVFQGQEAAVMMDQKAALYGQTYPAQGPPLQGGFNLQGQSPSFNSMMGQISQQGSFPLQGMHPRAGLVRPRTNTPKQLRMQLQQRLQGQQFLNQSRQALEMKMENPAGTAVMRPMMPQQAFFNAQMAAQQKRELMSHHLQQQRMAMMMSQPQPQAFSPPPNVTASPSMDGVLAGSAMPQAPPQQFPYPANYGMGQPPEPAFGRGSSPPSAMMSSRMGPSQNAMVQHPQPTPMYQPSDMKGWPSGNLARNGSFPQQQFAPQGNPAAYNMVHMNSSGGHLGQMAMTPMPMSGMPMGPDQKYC
PolyA inh – yeast polyadenylation inhibition | activity score, % at 12 µM | actives 0.02% (n = 300,000) | S. cerevisiae SKY197-pL101 polyadenylation reporter, beta-gal luminescence; efflux-impaired pdr1/pdr3 knockout yeast; score 100 = 6 SD above DMSO;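 active = lowest replicate activity score at least 50, where 100 means six control SD above control mean; inconclusive = lowest score under 50 but half or more replicates reach 50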;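 also: yeast exposed to compound for 9 h at 30 °C; higher score means more reporter readthrough which indicates perturbed polyadenylation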
AHR act – activators of human aryl hydrocarbon receptor; AHR-responsive luciferase reporter cells, luminescence; P35869; actives 2.5% (n = 320,000); activation, % at 5 µM; in the data active = activation above about 47%
Platelet DG rel – platelet dense granule release activity | human platelet-rich plasma, SFLLRN dense granule ATP release, luminescence | inhibition, %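 (compounds screened at 7.5 µM in platelet-rich plasma)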 | actives 0.22% (n = 300,000);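 active = mean replicate score, as percent of positive control, at or above 50; inconclusive = mean below 50 but at least one replicate at or above 50; inactive = mean and every replicate below 50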
HIF act – HIF pathway transcriptional activation | activation, % at 7.5 µM (by protocol) | AID 1910 | U2OS HRE-luciferase reporter, luminescence; normalized: DMSO 0%, desferrioxamine 100% | actives 0.32% (n = 300,000);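 active = mean activation of at least 10% of the iron chelator positive control signal, with at least half of replicates also reaching 10%; inconclusive = mean and replicate majority disagree about reaching 10%; inactive = mean and most replicates under 10%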
Large screens that a line does not name were inactive.

COc1ccc(-c2nc(SCC(=O)NC3CCCC3)c(-c3ccc(OC)cc3)[nH]2)cc1	PolyA inh inconclusive, AHR act 49
COCCn1c(SCC(=O)Nc2cccc(F)c2)nc2c([nH]c3ccccc32)c1=O	AHR act 65
Clc1ccc(/C=N\Nc2ccccc2)cc1	none
O=C(CCC(=O)Nc1ccc(Cl)cc1)N/N=C/c1ccc2c(c1)OCO2	none
CCOc1ccc(-c2c(C(=O)N/N=C(\C)c3ccncc3)nnn2-c2nonc2N)cc1	none
CCn1c(-c2cc(-c3ccccc3)sc2N)n[nH]c1=S	AHR act 72.8
COC(C(=O)Nc1ccnn1C1CCN(C(=O)c2ccc(C=O)cc2)CC1)c1ccccc1 (centres undefined)	none
Nc1ccc2c3c(cccc13)C(=O)N(c1ccccc1)C2=O	none (no result: AHR act)
CCOc1cc(N2CCOCC2)c(OCC)cc1NC(C)C(=O)N1CCC(C)CC1 (centres undefined)	HIF act 29
COc1ccc(-c2nc(SCC(=O)Nc3nccs3)c(-c3ccc(Cl)cc3)[nH]2)cc1	AHR act 72
CCOc1ccc(NC(=O)CN2CCN(CC(=O)Nc3ccc(Cl)c(C(F)(F)F)c3)CC2)cc1	none
Cn1c(=O)[nH]c(=O)c2c1nc(N1CCCCCC1)n2CC(N)=O	Platelet DG rel 69.8
COc1ccc(NC(=O)c2sc(SC)nc2N)cc1	none
Cc1cccc(NC(=O)CCNC(=O)c2ccc(Br)cc2)c1C	none (no result: AHR act)
CCC(C)c1ccc(NC(=O)c2cccnc2)cc1 (centres undefined)	none
Clc1cccc(/C=N/Nc2nnc(Cl)c3ccccc23)c1	AHR act 50
CSc1nc2[nH]c3c(c2c2ncnn12)CCCC3	AHR act 47
CCOc1ccc(C2NC(=O)c3ccccc3O2)cc1 (centres undefined)	none
Cc1cccc(N2CCN(Cc3ccc([N+](=O)[O-])o3)CC2)c1C	AHR act 57
O=C(NNC1=Nc2ccccc2SC1)c1ccccc1F	AHR act 55.8
C=CCN(CC=C)C(=O)c1ccccc1NC(=O)c1ccccc1C	AHR act 56
NC(=S)n1[nH]c(-c2ccc([N+](=O)[O-])cc2)c(N=Nc2cccc(Cl)c2)c1=O	none (no result: AHR act)
COc1ccccc1Nc1nc(N)nc(CSc2nc(C)cc(C)n2)n1	none
CCCOC(=O)C1=C(C)N(C)C(=O)NC1c1cc2c(cc1[N+](=O)[O-])OCO2 (centres undefined)	AHR act 60.4
NC(=O)c1ccsc1NC(=O)CSc1nnc(Nc2ccccc2)s1	none
Cc1cc(N2CCN(c3ncccn3)CC2)nc2c(C)cccc12	AHR act 72
COc1ccccc1/C=C/C(=O)c1ccc(Cl)cc1	AHR act 91
O=[N+]([O-])c1cc(-c2cnc3ccccc3n2)ccc1Cl	none
O=C(Nc1ccc(-c2nc3c(ccc4ccccc43)o2)cc1)c1ccco1	AHR act 67
C/C(=N\NC(=O)CN1CCCCC1)c1ccccc1O	HIF act 13
COc1ccc(OC)c(Nc2nc(-c3cccs3)cs2)c1	AHR act 47.7
NNc1nc(-c2ccccc2)cc(-c2ccccc2O)n1	none
Clc1ccc(/C=N/Nc2nnc(-c3ncc[nH]3)c3ccccc23)cc1	AHR act 76
COc1cccc(C(=O)Nc2nc3ccccc3[nH]2)c1	none
CCC(=O)Nc1ccc(C(=O)CSc2nc(N)cc(N)n2)cc1	none
O=C(Nc1ccccn1)Nc1ccccc1[N+](=O)[O-]	AHR act 49
C=CCOc1cccc(C(=O)Nc2ncn[nH]2)c1	AHR act 57.8
COc1cc2c(cc1OC)CN(CC(=O)Nc1ccccc1C#N)CC2	AHR act 50.1
CSc1ccccc1C(=O)Nc1nc2ccccc2c(=O)[nH]1	none
CC1=Nc2ccccc2/C1=C\c1sc(Nc2ccc(C)cc2)nc1O	AHR act 79
CN(C)C1=NC(=O)/C(=C/c2ccc(-c3ccc(S(N)(=O)=O)cc3)o2)S1	none
COCCn1c(C)cc(/C=C2/SC(=O)N(C(C)C(=O)OC)C2=O)c1C (centres undefined)	none
O=C(CSc1ccc2nc(-c3ccccc3)cn2n1)NCC1CCCO1 (centres undefined)	none
COc1cccc2c(C)cc(N3CCCCCC3)nc12	none
CCOC(=O)c1ccc(NC(=O)CSc2nnc(CNc3ccc(OC)cc3)n2C)cc1	AHR act 59.0
COc1ccc(/C(N)=N/OC(=O)c2cccc([N+](=O)[O-])c2C)cc1	AHR act 54
Oc1ccccc1N=N/C(=N/Nc1ccccc1O)c1ccccc1	none (no result: pCIP destab)
NC(=O)c1c(NC(=O)c2ccco2)sc2c1CCC2	AHR act 76
O=[N+]([O-])c1ccc2c3n([n+]([O-])c2c1)CCN=C3c1ccc(Cl)cc1	AHR act 48.1 (no result: pCIP destab)
CCCc1nc2c(C)cc(C)cc2c(N)c1CC	AHR act 47
CCCCn1c2c(c(=N)c3ccccc31)CCC2	Platelet DG rel 122.6
COc1ccc(-c2cn3ccc4ccccc4c3n2)cc1	AHR act 48
Cc1ccc(NS(=O)(=O)c2ccc(N/N=C/c3ccncc3)c([N+](=O)[O-])c2)c(C)c1	AHR act 48
Cc1ccc2ncnc(Nc3ccc(C)c(C)c3)c2c1	AHR act 50
O=C1c2ccccc2C(=O)N1c1nc2nccc(-c3ccccc3)n2n1	none
O=C(CSc1nc2c(c(=O)n1-c1ccccc1)SCC2)NCC1CCCO1 (centres undefined)	none
COc1ccccc1/C=C/C(=O)NC(=S)N1CCN(C)CC1	none (no result: PolyA inh, AHR act, Platelet DG rel, HIF act)
Cc1cc(-c2ccc(Cl)cc2)c2cnn(C(C)C)c2n1	none
COc1ccccc1N1CCN(C(=O)CNS(=O)(=O)c2ccc(Br)s2)CC1	none
O=S(=O)(c1ccc(F)cc1)N1CCCN(c2nccc(C(F)(F)F)n2)CC1	none
Cc1nn(-c2ccc(Cl)cc2)c2sc(C(=O)N3CCN(c4ccccn4)CC3)cc12	AHR act 77
C=CC(=O)Nc1sc2c(c1C(N)=O)CCCC2	none (no result: pCIP destab)
CCC(=O)c1cn(CC(=O)Nc2ccc(C)cc2C)c2ccccc12	none
CN1CCOc2cc(S(=O)(=O)NCc3ccc(S(N)(=O)=O)cc3)ccc21	none
Cn1c(N=NC(=O)c2ccccc2)c(O)c2ccccc21	AHR act 96
Cc1ccc(-c2nc3ccccc3nc2NN)cc1	HIF act 18
COc1ccc(OC)c(Nc2cc(C)nc3ccc(C)cc23)c1	none (no result: pCIP destab)
Cc1ccccc1Cn1cc(NC(=O)c2cc(-c3ccco3)on2)cn1	AHR act 57
CCn1cc(S(=O)(=O)Nc2cc(C(=O)OC)ccc2C)cn1	none
NC1=NC(=O)/C(=C\c2ccc(-c3ccc(Cl)cc3)o2)S1	AHR act 51.0
CCCN(CCC)C(=O)CC(c1ccccc1)c1ccco1 (centres undefined)	none
Cc1ccccc1OCC(=O)OCC(=O)c1c[nH]c2ccccc12	none (no result: pCIP destab, PolyA inh, Platelet DG rel, HIF act)
